Source: PubChem BioAssay AID1159580 (chemical genetic matrix, 2015)
Among all 5,500 compounds or so, about 2,000 (36%) were called active. Inconclusive results (about 18%) are left out. Cut-off read from the data, not from the text of the source: active = normalized growth mostly below about 0.91 (no sharp cut-off); inconclusive = no clear call, values can overlap the other calls; inactive = mostly above about 0.92. The list shows a part of the results.

Assay: chemical genetic growth profiling, strain panel (AID 1159580);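 note: tested at 20 µM; growth read once vehicle control cultures reached saturation at 30 °C; 1 = growth at the plate median or of vehicle wells; lower values mean less growth of the strain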
Conditions: S. cerevisiae deletion strains, growth OD

Measured: normalized growth

COC(=O)c1cc([N+](=O)[O-])ccc1NC(C)=O
inactive: locus YAL013W, strain DEP1, active compounds read low 0.986 | locus YBR229C, strain ROT2, active compounds read low 1 | locus YCL061C, strain MRC1, active compounds read low 0.997 | locus YDL101C, strain DUN1, active compounds read low 1.01 | locus YDL134C, strain PPH21, active compounds read low 1.01 | locus YDR150W, strain NUM1, active compounds read low 0.989 | locus YEL061C, strain CIN8, active compounds read low 0.989 | locus YGR078C, strain PAC10, active compounds read low 1 | locus YGR229C, strain SMI1, active compounds read low 1 | locus YHR030C, strain SLT2, active compounds read low 0.929 | locus YHR087W, strain rtc3, active compounds read low 1.02 | locus YJL187C, strain SWE1, active compounds read low 0.998 | locus YJR043C, strain POL32, active compounds read low 0.994 | locus YJR075W, strain HOC1, active compounds read low 1.03 | locus YKL190W, strain CNB1, active compounds read low 0.995 | locus YLR039C, strain RIC1, active compounds read low 1.05 | locus YLR058C, strain SHM2 (second series), active compounds read low 0.996 | locus YLR085C, strain ARP6, active compounds read low 0.977 | locus YLR262C, strain YPT6, active compounds read low 1.03 | locus YML094W, strain GIM5, active compounds read low 1.02 | locus YMR219W, strain ESC1, active compounds read low 0.999 | locus YMR263W, strain SAP30, active compounds read low 0.979 | locus YMR307W, strain GAS1, active compounds read low 0.998 | locus YNL128W, strain TEP1, active compounds read low 1.01 | locus YNL153C, strain GIM3, active compounds read low 0.986 | locus YNL298W, strain CLA4 (second series), active compounds read low 0.958 | locus YNL322C, strain KRE1, active compounds read low 1.01 | locus YNR030W, strain Alg12, active compounds read low 1 | locus YPL055C, strain LGE1, active compounds read low 0.983 | locus YPL241C, strain CIN2, active compounds read low 1.03 | locus YPR135W, strain CTF4, active compounds read low 0.992
